Screening results (PubChem BioAssay)
SMN2 splice up – increases expression of the SMN2 splice variant | Potency, µM (titrated, usually from 46.1 µM), for inactives: at the top dose activity change, positive = activation, usual class: activators | 210,000 tested, 2.8% active | HEK293 SMN2-luciferase splicing reporter, luminescence, 30-36 h; also: % of control where 0% means no effect; nearly all actives have a fitted effect of over 55% in size
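HEK293 cells carry an SMN2 […]–luciferase reporter in which exon 7 inclusion puts luciferase in frame. Cells were plated 10-12 h before compound addition, then incubated 30-36 h at 37C. ONE-Glo luminescence was read; sodium butyrate at 4.5 mM final served as control.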
NPC1 prom act – NPC1 promoter activation; Huh7 NPC1 promoter luciferase reporter, 24 h; Potency, µM (series often up to 9.22 µM), for inactives: at the top dose activation, actives largely listed as activators; 320,000 tested, 2.4% active; AID 485313; also: % of control where 0% means no effect; nearly all actives have a fitted effect of over 60% in size
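Compounds in DMSO were transferred onto Huh7 NPC1-luciferase reporter cells pre-incubated 2 h; after 24 h at 37 °C, Amplite reagent was dispensed and luminescence recorded 10 min later.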
ELG1 repair inh – inhibitors of ELG1-dependent DNA repair in HEK293T cells; HEK293T ELG1-luciferase reporter, luminescence, 16 h; DNA damage induced by 5-fluorouridine; Potency, µM (titrated, usually from 46.1 µM), for inactives: at the highest dose activity change, negative = inhibition, most hits filed as inhibitors; 330,000 tested, 2.3% active; also: % is scaled to controls: 0 for no effect and ±100 for the full control effect; nearly all actives have a fitted effect of over 55% in size
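HEK293T cells expressing luciferase-tagged ELG1 (2,000/well) received 5-Fluorouridine plus compound or DMSO for 16 hr at 37 °C. Luciferase was read by ONE-Glo luminescence after 30 min at room temperature.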
ELG1 genotox – genotoxicity induction in ELG1-luciferase HEK293T cells; HEK293T ELG1-luciferase reporter, luminescence, 16 h; Potency, µM (doses to about 46 µM), for the others: top-dose activity change, positive = activation, hits mostly activators; 330,000 tested, 1.3% active; also: % of control where 0% means no effect; nearly all actives have a fitted effect of over 60% in size
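16 hr compound incubation (37 °C, 5% CO2) of HEK293T cells carrying luciferase-tagged ELG1; luciferase then measured by ONE-Glo luminescence after 30 min at RT.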
FLuc counter – inhibits or activates purified firefly luciferase, miR-21 counter-screen; P08659; purified FLuc, Km substrates, luminescence inhibition; Potency, µM (series often up to 57.5 µM), for the others: at the top dose activity change, negative = inhibition, most hits filed as inhibitors; 360,000 tested, 6.9% active;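 also: plate controls were vehicle for no effect and reference inhibitor for full effect; nearly all actives have a fitted effect of over 55% in size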
Target sequence (P08659 whole entry, looked up): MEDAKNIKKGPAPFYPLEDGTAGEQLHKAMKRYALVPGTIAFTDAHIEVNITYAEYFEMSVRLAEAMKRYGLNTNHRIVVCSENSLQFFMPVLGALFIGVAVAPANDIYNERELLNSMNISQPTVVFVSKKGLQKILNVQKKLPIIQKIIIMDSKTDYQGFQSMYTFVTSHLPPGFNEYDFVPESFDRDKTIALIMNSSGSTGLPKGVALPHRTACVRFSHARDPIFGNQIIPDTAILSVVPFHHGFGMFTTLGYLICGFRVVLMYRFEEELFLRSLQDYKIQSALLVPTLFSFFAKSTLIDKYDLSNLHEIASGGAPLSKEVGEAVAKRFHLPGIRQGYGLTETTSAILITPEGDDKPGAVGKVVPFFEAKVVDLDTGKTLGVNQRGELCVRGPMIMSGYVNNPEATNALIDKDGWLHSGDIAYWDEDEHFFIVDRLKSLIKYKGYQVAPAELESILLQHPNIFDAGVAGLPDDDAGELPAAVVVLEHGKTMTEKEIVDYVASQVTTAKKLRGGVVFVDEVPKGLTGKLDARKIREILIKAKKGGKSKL
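Biochemical qHTS of compounds, final roughly 60 µM downward over six points, against 10 nM purified firefly luciferase using Km concentrations of substrates (10 uM D-luciferin, 10 uM ATP) in Tris acetate pH 7.5 buffer; luminescence output.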
Rab9 prom act – activators of Rab9 promoter; 320,000 tested, 2.8% active; Huh7 Rab9 promoter-luciferase reporter, luminescence, 24 h; Potency, µM (series often up to 9.22 µM), for inactives: top-dose activation, negative = inhibition, hits mostly activators; AID 485297; also: % of control where 0% means no effect; nearly all actives have a fitted effect of over 60% in size
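Luminescence read-out: Huh7 cells stably expressing Rab9-luciferase, treated 24 h with compound at 37 °C, then lysed with luciferase reagent for 10 min at ambient before reading.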
The depositor's hits bear a star; u = inconclusive; x = no result shown; [ ] = dose if it differs, or a comment. Shown are actives, neighbours in structure and some others; about 9.3% of the full set was active somewhere. Calls follow the shape of the dose curve; as a rule, active = well fitted curve in the direction sought with a large enough effect; inconclusive = small, poorly fitted or top-dose-only effect, or another doubt; inactive = no such curve, though single readings can be large; an effect the other way counts as inactive or inconclusive. Potency is read from the fitted curve at half-maximal effect.

SMILES | SMN2 splice up | NPC1 prom act | ELG1 repair inh | ELG1 genotox | FLuc counter | Rab9 prom act
Cc1ccc(/C(O)=C/c2nc3cc(C)ccc3oc2=O)cc1 | x | -2% | 0% | 1% | 12µM* | -4%
CCc1nc(Nc2ccc(OC)c(OC)c2)c2nnn(Cc3ccccc3Cl)c2n1 | -63% | -13% | 13µM* | -10% | 0% | -15%
CCc1ccccc1NS(=O)(=O)c1ccc(-c2coc(C)n2)cc1 | x | x | x | x | -14% | x
Cc1ccc(-c2c[n+]3c(n2-c2ccccc2)CCC3)cc1 | x | -30% | 2.3µM* | -16% | 6% | -34%
COc1ccc(C(=O)N2CCc3ccc(NC(=O)c4ccccn4)cc3C2)cc1F | x | u | u | -16% | 21µM* | 27%
O=C(Nc1ccc(OC(F)F)c(Cl)c1)Nc1ccc2c(c1)OCO2 | -12% | 18% | 11% | -3% | u | 6%
c1ccc(CNc2nc3ccccc3[nH]2)cc1 | u | 15% | u | u | 6.7µM* | u
Cc1ccccc1OCCCCn1cnc2ccccc21 | -91% | -9% | u | -5% | 19µM* | -19%
COc1ccc(C(=O)NCc2cc(C)nc3ccccc23)cc1 | -53% | -13% | u | -9% | -6% | -20%
COc1cc(NC(=O)CSc2nc3ccccc3cc2C)c(C(=O)O)cc1OC | -2% | -1% | -2% | -4% | 2% | 1%
CC1CCN(c2ccc(C(=O)NCc3cccs3)cn2)CC1 | 15% | u | u | u | 24µM* | u
O=C(Nc1ccccn1)c1onc2c1CCCC2 | 0.71µM* | 0.35µM* | u | u | 0.76µM* | 0.4µM*
Cc1ccc(S(=O)(=O)NCC(=O)OCC(=O)NCCc2ccccc2)cc1 | x | 0% | 11% | -2% | -1% | -1%
CCN(CC(=O)Nc1ccccc1OC)C(=O)c1ccc(N(C)S(=O)(=O)c2ccc(C)cc2)cc1 | x | -3% | 16µM* | -8% | -1% | -7%
COc1cccc(-c2nnc(N)o2)c1 | x | 5% | 27% | 0% | -17% | 13%
CCOC(=O)CC(=O)CSc1nc(-c2cccnc2)ccc1C#N | 18% | 3% | u | u | u | 2%
COc1ccc(-c2cc(-c3nnc(COC(=O)C4CC4C)o3)c3ccccc3n2)cc1OC (stereo unspecified) | -2% | -1% | 9.2µM* | -3% | u | 0%
Cc1c(Cc2ccccc2)c(=O)oc2cc(OCC(=O)c3ccccc3)ccc12 | -41% | -7% | u | 1% | -14% | -3%
COc1cccc(-n2c(=O)c3c4c(sc3n(Cc3ccc(C)cc3)c2=O)CCCC4)c1 | -6% | x | x | x | -3% | x
Cc1[nH]c2ccccc2c1C(=O)C(=O)NCCC1=CCCCC1 | -5% | -2% | -18% | -2% | -7% | 0%
Cc1oc(-c2ccccc2F)nc1CSc1nnc(C)n2c1cc1occc12 | x | x | x | x | -1% | x
CC1CCCC(C)N1C(=O)CCN1C(=O)C2C3C=CC(C3)C2C1=O (stereo unspecified) | x | 2% | 3% | -1% | 5% | -1%
O=C(NCc1ccccc1Cl)c1ccc2nc(Cc3ccccc3)oc2c1 | x | x | x | x | -2% | x
NS(=O)(=O)c1ccc(CCNC(=O)c2ccc([N+](=O)[O-])s2)cc1 | x | -1% | 13µM* | -9% | 2% | 27%
CCOC(=O)/C(C#N)=C/c1ccc(-c2ccccc2)o1 | 0% | x | x | x | 9.5µM* | x
SMILES | SMN2 splice up | NPC1 prom act | ELG1 repair inh | ELG1 genotox | FLuc counter | Rab9 prom act
Cc1oc(-c2ccccc2)cc1C(=O)Nc1cccc(/C=C\C(=O)O)c1 | x | -4% | -5% | -1% | 15µM* | 1%
Cc1ccc(C(=O)O)cc1NS(=O)(=O)c1ccc2c(c1)oc(=O)n2C | x | 3% | 2% | -2% | 0% | 6%
Cc1ccsc1C=C1C(=O)c2ccccc2C1=O | 9% | u | 11% | 2% | 1.3µM* | u
Cc1nc2cc(CO)ccc2s1 | 6% | 0% | 14% | -2% | 12% | 7%
CCCOc1ccc(NC(N)=O)cc1OCCC | 15% | -3% | 19% | 1% | 1% | 1%
O=C(O)CCSC1CC(=O)N(c2ccccc2)C1=O (stereo unspecified) | x | 1% | 1% | 1% | -2% | 3%
COc1ccc(CCNC(=O)CCN2C(=O)c3cccc4cccc(c34)C2=O)cc1OC | 9% | -3% | 3% | 3% | 0% | u
CC[n+]1ccc(/C=C/c2ccc(N(C)C)cc2)c2ccccc21 | x | -38% | u | -7% | 24µM* | -61%
O=C(c1ccc(N2CCCC2=O)cc1)N1CCN(c2ccccc2O)CC1 | x | -2% | 18µM* | -7% | x | -4%
CN=C1S/C(=C\c2ccc(N3CCOCC3)cc2C)C(=O)N1C | -29% | 11% | 8.2µM* | 1% | u | 1%
COc1ccccc1NC(=O)c1csc2c1CCCC2 | -18% | 0% | u | 0% | 19µM* | -1%
Cc1cc(=O)oc(C)c1C(=O)NCC1COc2ccccc2O1 (stereo unspecified) | -14% | 0% | -9% | 1% | 3% | 0%
COc1ccc(C(=O)c2cc3c(cc2[N+](=O)[O-])OCCO3)cc1 | x | -1% | u | 4% | -1% | 1%
Cc1cc(Nc2ccc(C(=O)O)cc2)n2nc(C)nc2n1 | 10% | 0% | 8% | -12% | -1% | -8%
CCC(C)C(NC(=O)c1ccc(Cl)cc1Cl)C(=O)O (stereo unspecified) | 15% | 1% | 13% | 0% | 19µM* | -6%
CCn1c(NCc2ccc(N(C)C)cc2)nc2ccccc21 | 27% | 16% | u | u | 13µM* | 14%
Cc1ccc(N=C2S/C(=C/c3cccc(OCC(=O)O)c3)C(=O)N2C)cc1C | x | -1% | -6% | 0% | -5% | -9%
Fc1ccc(COc2ccc(-c3nnco3)cc2)c(Cl)c1 | x | 25% | u | 25% | u | u
Cc1cccc(-c2cc3c(nn2)-c2ccccc2C3=O)c1 | 10µM* | 2.2µM* | u | u | 0.76µM* | 3.5µM*
Nc1c(C(=O)c2ccccc2)sc2nsc(SCCN3CCOCC3)c12 | x | u | u | 9% | 21µM* | u
Cc1cccc(Nc2nc(N)nc(CCl)n2)c1C | x | -54% | 9.2µM* | -7% | u | -63%
